C8 TRAIL sens: sensitizes caspase-8 expressing cells to TRAIL | NB7+C8 cells + TRAIL, ATPlite viability luminescence | inhibition (viability loss, TRAIL sensitization), % at 10 µM | 360,000 tested, 1% active | AID 624354;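 active = compounds causing at least 50% loss of cell viability in the single-dose screen, relative to plate controls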
SENP8 block-1: SENP8 protease inhibition | inhibition, % at 10 µM | purified SENP8, Z-RLRGG-aminoluciferin cleavage, luminescence | AID 2540 | 330,000 tested, 1.2% active | Q96LD8; in the data active = inhibition above about 50%
SENP8 block-2: SENP8 (human) protease inhibition; Q96LD8; recombinant SENP8, Nedd8 substrate fluorescence; 360,000 tested, 0.64% active; inhibition, % at 20 µM; AID 602440; in the data active = inhibition mostly above about 40%, no sharp cut-off; inactive = mostly below about 27%
SENP7 block: SENP7 protease inhibition; Q9BQF6; recombinant SENP7, Z-RLRGG-aminoluciferin luminescence, 40 min; inhibition, % at 5 µM; 330,000 tested, 1.5% active;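 active = inhibition above about 50% at the single test dose, limit read from the data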;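 note: plate controls were DMSO with enzyme for no effect and no enzyme buffer wells for full effect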
SENP6 block: inhibitors of human SENP6 protease; Recombinant SENP6 catalytic domain, aminoluciferin luminescence; inhibition, % at 10 µM; AID 2599; 330,000 tested, 1.8% active;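 active = inhibition above about 50% at the single tested dose, limit read from the data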;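 note: plate controls were DMSO wells with enzyme for no effect and DMSO wells lacking enzyme for full effect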
Target sequence (Q9GZR1 628-1112 limits assumed): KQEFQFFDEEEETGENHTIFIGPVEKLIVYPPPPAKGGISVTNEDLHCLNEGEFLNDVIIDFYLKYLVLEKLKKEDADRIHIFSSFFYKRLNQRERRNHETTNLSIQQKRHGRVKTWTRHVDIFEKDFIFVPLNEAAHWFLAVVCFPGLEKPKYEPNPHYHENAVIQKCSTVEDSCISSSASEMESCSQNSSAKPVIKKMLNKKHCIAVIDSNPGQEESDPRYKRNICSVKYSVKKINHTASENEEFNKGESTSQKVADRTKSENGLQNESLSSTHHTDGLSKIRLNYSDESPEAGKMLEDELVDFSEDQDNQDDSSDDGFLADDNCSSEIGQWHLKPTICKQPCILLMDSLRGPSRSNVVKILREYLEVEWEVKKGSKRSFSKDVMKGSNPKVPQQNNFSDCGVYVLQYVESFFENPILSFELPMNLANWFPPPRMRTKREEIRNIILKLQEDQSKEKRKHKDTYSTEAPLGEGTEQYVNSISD
PPC-1+TRAIL kill: kills PPC-1 cancer cells in the presence of TRAIL; PPC-1 cells + TRAIL, ATPLite viability luminescence; cell killing (% activity), % at 4 µM or 5 µM; 220,000 tested, 0.41% active;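 active = cell killing above 50% in the first pass at 4 µM, then a duplicate retest at 5 µM averaging 50% or more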;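 note: plate controls were cells with TRAIL plus DMSO for no effect and medium-only wells lacking cells for full effect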
SENP8 conf: confirmation of human SENP8 protease inhibitors; Recombinant SENP8, Z-RLRGG-aminoluciferin luminescence, 60 min; shares compounds with SENP7 block; inhibition, % at 12.5 µM; 6,200 tested, 40% active;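 active = mean inhibition across replicates above about 50%, limit read from the data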
SENP6 confirm: confirmation of human SENP6 protease inhibitors; shares compounds with SENP7 block; recombinant SENP6, Z-RLRGG-aminoluciferin luminescence; inhibition, % at 12.5 µM; 6,200 tested, 58% active
SENP7 confirm: confirmation of human SENP7 protease inhibitors | recombinant SENP7, Z-RLRGG-aminoluciferin luminescence, 40 min | shares compounds with SENP7 block | inhibition, % at 12.5 µM | 6,200 tested, 69% active
Casp3 select: selectivity test for SENP inhibitors: human caspase-3 inhibition. purified caspase-3, Z-DEVD-aminoluciferin luminescence, 60 min. shares compounds with SENP7 block. inhibition, % at 12.5 µM. 6,200 tested, 60% active;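 active = mean inhibition above about 50%, limit read from the data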;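 note: plate controls were enzyme with DMSO for no effect and wells without caspase-3 for full effect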
SENP luc ctr: luminescence interference (SENP counter-screen). AID 488919. 6,200 tested, 39% active. inhibition, % at 12.5 µM. shares compounds with SENP7 block. Pre-incubated SENP8/Z-RLRGG-aminoluciferin, luciferase luminescence interference;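 active = mean inhibition above about 50% when retested at one dose, limit read from the data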;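 note: plate controls were DMSO wells with completed reaction for no effect and substrate without enzyme for full effect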
Numbers without * were called inactive; x = no result shown. Shown are actives, neighbours in structure and some others; about 3% of the full set was active somewhere.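 Rule for the calls, unless noted: active = mean inhibition above about 50% in the one-dose retest (limit read from the data); inactive = the rest.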

SMILES	C8 TRAIL sens	SENP8 block-1	SENP8 block-2	SENP7 block	SENP6 block	PPC-1+TRAIL kill	SENP8 conf	SENP6 confirm	SENP7 confirm	Casp3 select	SENP luc ctr
COc1ccc(-c2noc(-c3cccnc3)n2)cc1OC	9	19	20	35	44	24	x	x	x	x	x
Cc1ccc(C)c(C(O)c2ncc(-c3cccc(C(F)(F)F)c3)[nH]2)c1 (stereo not drawn)	-8	x	20	x	x	x	x	x	x	x	x
COc1ccc(-c2nc3ccccc3c(=O)[nH]2)cc1	66*	22	0	61*	52*	x	3	38	77*	37	0
O=c1c2sc(-c3ccccc3)cc2nc2n1CCCCC2	18	37	22	43	54*	8	38	37	74*	47	54*
O=C(Nc1nc2ccccc2[nH]1)c1cccc(Br)c1	34	3	-11	57*	-17	x	-6	1	3	34	10
Cc1cc(C)cc(NC2=C(N)C(=O)c3ccccc3C2=O)c1	15	29	48*	11	70*	x	-3	6	2	5	-6
CCCCN(C(=S)Nc1cccc(C)c1C)c1c(N)n(CCC)c(=O)[nH]c1=O	5	-6	21	-9	-5	-8	x	x	x	x	x
CC(C)(C)c1ccc(C(=O)NCCOc2ccccc2F)cc1	19	59*	14	72*	74*	x	5	69*	90*	52*	47
Cc1cc(C=C2C(=O)c3ccccc3C2=O)c(C)n1-c1ccc(C(=O)O)cc1	6	-2	-15	1	-5	8	x	x	x	x	x
O=C(CSCc1ccc(Cl)cc1)Nc1cc([N+](=O)[O-])ccc1O	6	1	22	-1	-14	5	x	x	x	x	x
O=C(CCN1C(=O)/C(=C\c2ccccc2F)SC1=S)Nc1ccc(C(=O)O)c(O)c1	-1	64*	10	12	66*	x	78*	73*	67*	12	52*
Cc1cc(C(=O)Nc2nc3c(s2)CCCC3)no1	7	19	10	56*	63*	26	46	42	80*	75*	54*
COc1cc(C=C2C(=O)c3ccccc3C2=O)ccc1O	-2	93*	18	94*	-10	19	13	91*	97*	80*	61*
COc1ccc(S(=O)(=O)N(C)CC(=O)Nc2ccc(C(N)=O)cc2)cc1OC	-11	2	6	-1	2	25	x	x	x	x	x
CCCCCCNc1nc(-c2ccc(OC)cc2)c(CCC(=O)O)s1	-5	-7	-466	-1	-2	9	x	x	x	x	x
O=C(Nc1ccccc1)C1Cc2c(-c3ccc4c(c3)OCO4)ccnc2O1 (stereo not drawn)	-4	x	-94	x	x	x	x	x	x	x	x
S=C(Nc1ccc(Cl)cc1)Nc1cccc2cnccc12	10	85*	-156	62*	92*	16	9	56*	28	7	6
O=Cc1c(-c2ccccc2)cc2oc3ccccc3cc1-2	51*	78*	16	65*	67*	x	19	13	8	19	-1
C=CCn1c(SCn2nnc3ccccc3c2=O)nc2scc(-c3cccs3)c2c1=O	4	-1	10	74*	-4	-7	7	6	2	1	3
CCC1=C(c2ccc(C)cc2)S(=O)(=O)N=C1N1CCC(C(=O)NCCCN2CCCCC2C)CC1 (stereo not drawn)	10	3	4	1	-11	x	x	x	x	x	x
Cc1ccccc1OCCOC(=O)c1cc(S(=O)(=O)N2CCCCC2)ccc1N1CCOCC1	13	-12	5	-7	-4	x	x	x	x	x	x
COCCN=c1scc(-c2ccco2)n1/N=C/c1ccc(O)c(O)c1O	17	-3	36	-2	-37	20	x	x	x	x	x
Fc1c(F)c(F)c(/C=N/NC(=S)Nc2cccnc2)c(F)c1F	18	-15	10	-8	-12	38	x	x	x	x	x
O=C(NNC(=O)c1cc2ccccc2cc1O)c1cccs1	6	95*	-17	87*	93*	x	97*	98*	102*	97*	91*
O=C(CCN1C(=O)S/C(=C\c2ccc(F)cc2)C1=O)Nc1ccc(C(=O)O)c(O)c1	26	75*	-7	60*	82*	x	85*	80*	81*	44	79*
SMILES	C8 TRAIL sens	SENP8 block-1	SENP8 block-2	SENP7 block	SENP6 block	PPC-1+TRAIL kill	SENP8 conf	SENP6 confirm	SENP7 confirm	Casp3 select	SENP luc ctr
O=C(Nc1ccc(F)c([N+](=O)[O-])c1)c1ccc2c(c1)OCCO2	48	29	9	69*	57*	17	31	41	87*	61*	40
CCOC(=O)C1(C(F)(F)F)N=C(C(F)(F)F)Nc2ccccc21 (stereo not drawn)	-11	-5	5	72*	3	15	9	7	2	-4	-8
Cc1cccc(/C(N)=N/OC(=O)c2ccc3c(c2)OCO3)c1	34	97*	7	100*	98*	24	100*	100*	103*	98*	99*
CNC[C@H]1OCc2ccccc2-c2ccccc2C(=O)N([C@@H](C)CO)C[C@H]1C	2	x	11	x	x	x	x	x	x	x	x
COc1ccc(OC)c2c(C)cc(N3CCN(C(=O)c4ccc(Cl)cc4)CC3)nc12	2	42	-300	24	69*	0	12	5	5	3	-3
COc1ccc(-n2c(-c3ccc(Br)cc3)c[n+]3c2CCc2ccccc2-3)cc1	40	-8	14	1	-16	34	x	x	x	x	x
Cn1c(=N)n(CC(=O)c2ccc(F)cc2)c2ccccc21	80*	46	22	20	62*	x	34	25	25	38	62*
COc1ccc(C(=O)c2ccc(OC)c(Br)c2)cc1Br	-3	-2	12	10	98*	-3	11	7	9	3	4
Cc1cccc(C)c1NC(=O)CN(C)C(=O)c1ccc(OCc2ccccc2)cc1	-5	x	6	x	x	x	x	x	x	x	x
C=C(c1ccc2nc(NC(=O)OC)[nH]c2c1)c1cccs1	40	x	10	x	x	x	x	x	x	x	x
O=[N+]([O-])c1ccc(S(=O)(=O)Nc2ccc(-c3ccc(N4CCOCC4)nn3)cc2)cc1	11	-4	15	3	0	x	x	x	x	x	x
Cc1cc2nc(-c3ccc[nH]c3=O)[nH]c2cc1C	90*	92*	-286	97*	95*	x	96*	97*	102*	98*	82*

Screening results: PubChem, Sanford-Burnham Center for Chemical Genomics
